Data reported in PubChem BioAssay (NCI).
Values joined by “and” are separate entries in the source; they are usually repeats but may differ in a detail not shown here. Equal entries are not always repeated. The panel holds about 83,000 compounds, 20% with a hit somewhere; the sample as a whole holds those more often.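 For each line, cells grew in 96-well plates with the test compound present at a single concentration for 48 hours.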 Active and inactive are the calls of the source. Rule for the calls: active = growth percent below 10; inactive = the rest.

Assays:
Test in all cases: NCI-60 one-dose screen, 48 h (100 = growth as untreated, 0 = no growth, -100 = all killed)
DU-145 prostate = conditions: 10 µM
K-562 leukemia = conditions: 10 µM
MALME-3M melanoma = conditions: 10 µM
MDA-MB-231 breast = conditions: 10 µM
RXF 393 renal = conditions: 10 µM
SF-268 CNS = conditions: 10 µM
SF-295 CNS = conditions: 10 µM
SF-539 CNS = conditions: 10 µM
UACC-257 melanoma = conditions: 10 µM
M14 melanoma = conditions: 10 µM
HT29 colon = conditions: 10 µM
SNB-75 CNS = conditions: 10 µM
SNB-19 CNS = conditions: 10 µM
U251 CNS = conditions: 10 µM
PC-3 prostate = conditions: 10 µM
SK-MEL-5 melanoma = conditions: 10 µM
UACC-62 melanoma = test system: UACC-62 melanoma
LOX IMVI melanoma = conditions: 10 µM
SK-MEL-28 melanoma = conditions: 10 µM
HCT-15 colon = conditions: 10 µM

Measured: growth

Cc1ccc(C(=O)N/N=C/c2ccc3c(c2)OCO3)cc1
inactive: DU-145 prostate 112% | K-562 leukemia 73.3% | MALME-3M melanoma 108% | MDA-MB-231 breast 90.5% | RXF 393 renal 102% | SF-268 CNS 96% | SF-295 CNS 115% | SF-539 CNS 103% | UACC-257 melanoma 115% | M14 melanoma 93% | HT29 colon 104% | SNB-75 CNS 95.8% | SNB-19 CNS 96.7% | U251 CNS 101% | PC-3 prostate 82.8% | SK-MEL-5 melanoma 100% | UACC-62 melanoma; 10 µM unless noted 76.3% | LOX IMVI melanoma 89.1% | SK-MEL-28 melanoma 107%

O=C(CS)Nc1ccc2ccccc2c1
inactive: DU-145 prostate 113% | K-562 leukemia 96.8% | MALME-3M melanoma 126% | MDA-MB-231 breast 106% | RXF 393 renal 82.8% | SF-268 CNS 85.8% | SF-295 CNS 123% | SF-539 CNS 99.5% | UACC-257 melanoma 133% | M14 melanoma 111% | SNB-75 CNS 112% | SNB-19 CNS 101% | U251 CNS 98% | PC-3 prostate 70% | SK-MEL-5 melanoma 91.9% | SK-MEL-28 melanoma 102%

COc1cc2c(cc1O)CC[C@@H]1C2CC[C@@]2(C)C1CC[C@@H]2O (stereo partly drawn)
inactive: DU-145 prostate 11% | MALME-3M melanoma 48.1% | MDA-MB-231 breast 26.7% | SF-268 CNS 50.6% | SF-295 CNS 25.2% | UACC-257 melanoma 23.3% | HCT-15 colon 29.9% | HT29 colon 22.4% | SNB-19 CNS 28.9% | U251 CNS 33.5% | PC-3 prostate 19.7% | UACC-62 melanoma; 10 µM unless noted 22.2% | LOX IMVI melanoma 48%
active: K-562 leukemia 2.79% | RXF 393 renal -4.44% | SF-539 CNS -4.91% | SNB-75 CNS 3.42% | SK-MEL-5 melanoma -22.1%

CC(=O)OCC1=CC2OC(=O)C3=COC(OC4OC(CO)C(O)C(O)C4O)C1C32 (stereo not drawn)
inactive: DU-145 prostate 114% | K-562 leukemia 121% | MALME-3M melanoma 96.5% | MDA-MB-231 breast 113% | RXF 393 renal 36.8% | SF-268 CNS 120% | SF-295 CNS 112% | SF-539 CNS 109% | UACC-257 melanoma 102% | HCT-15 colon 112% | HT29 colon 106% | SNB-75 CNS 104% | SNB-19 CNS 111% | U251 CNS 101% | PC-3 prostate 110% | SK-MEL-5 melanoma 104% | UACC-62 melanoma; 10 µM 102% | UACC-62 melanoma; 100 µM 77.3% and 98.7% | LOX IMVI melanoma 111%

O=c1cc(-c2ccccc2)[nH]c2c1CCCC2
active: RXF 393 renal -21.7% | SF-539 CNS 3.77% | M14 melanoma 8.23% | SNB-75 CNS -7.33% | SK-MEL-5 melanoma 7.3%
inactive: DU-145 prostate 21.2% | K-562 leukemia 23.2% | MALME-3M melanoma 31.6% | MDA-MB-231 breast 33.8% | SF-268 CNS 57.3% | SF-295 CNS 18.1% | UACC-257 melanoma 46.9% | HCT-15 colon 25% | SNB-19 CNS 39.4% | U251 CNS 27.9% | PC-3 prostate 28.5% | UACC-62 melanoma; 10 µM unless noted 35.2% | LOX IMVI melanoma 37.4% | SK-MEL-28 melanoma 52.1%

Cc1nc2c(ccc3ccccc32)s1
inactive: DU-145 prostate 123% | K-562 leukemia 115% | MALME-3M melanoma 110% | MDA-MB-231 breast 107% | RXF 393 renal 116% | SF-268 CNS 116% | SF-295 CNS 104% | SF-539 CNS 100% | UACC-257 melanoma 101% | M14 melanoma 98.5% | HCT-15 colon 110% | SNB-75 CNS 108% | SNB-19 CNS 107% | U251 CNS 99.3% | PC-3 prostate 99.7% | SK-MEL-5 melanoma 112% | LOX IMVI melanoma 98.4% | SK-MEL-28 melanoma 105%

Brc1cnc2ccccc2c1
inactive: DU-145 prostate 102% | K-562 leukemia 107% | MALME-3M melanoma 94.6% | MDA-MB-231 breast 113% | RXF 393 renal 121% | SF-268 CNS 97.2% | SF-295 CNS 101% | SF-539 CNS 103% | UACC-257 melanoma 103% | M14 melanoma 97.7% | HT29 colon 102% | SNB-75 CNS 106% | SNB-19 CNS 95.5% | U251 CNS 103% | PC-3 prostate 97% | SK-MEL-5 melanoma 106% | UACC-62 melanoma; 10 µM unless noted 93.4% | LOX IMVI melanoma 101%

CCC(C#N)(CC)c1ccccc1
inactive: DU-145 prostate 109% | K-562 leukemia 97.1% | MALME-3M melanoma 121% | MDA-MB-231 breast 97.4% | RXF 393 renal 115% | SF-268 CNS 99.3% | SF-295 CNS 113% | SF-539 CNS 113% | UACC-257 melanoma 104% | HCT-15 colon 90.6% | HT29 colon 110% | SNB-75 CNS 84.6% | SNB-19 CNS 99.5% | U251 CNS 109% | PC-3 prostate 102% | SK-MEL-5 melanoma 98.6% | UACC-62 melanoma; 10 µM unless noted 89.5% | LOX IMVI melanoma 97.9% | SK-MEL-28 melanoma 108%

Cc1cccc(CO)c1
inactive: DU-145 prostate 98.1% | K-562 leukemia 97.7% | MALME-3M melanoma 104% | MDA-MB-231 breast 104% | RXF 393 renal 121% | SF-268 CNS 95.4% | SF-295 CNS 100% | SF-539 CNS 108% | UACC-257 melanoma 99.9% | HCT-15 colon 105% | HT29 colon 108% | SNB-75 CNS 95.1% | SNB-19 CNS 107% | U251 CNS 94.5% | PC-3 prostate 104% | SK-MEL-5 melanoma 99.7% | UACC-62 melanoma; 10 µM unless noted 104% | LOX IMVI melanoma 100% | SK-MEL-28 melanoma 109%

CCCCCCCCOC(=O)c1ccccn1
inactive: DU-145 prostate 102% | K-562 leukemia 115% | MALME-3M melanoma 117% | MDA-MB-231 breast 95.2% | RXF 393 renal 116% | SF-268 CNS 97.6% | SF-295 CNS 133% | SF-539 CNS 96.9% | UACC-257 melanoma 107% | HCT-15 colon 97.3% | HT29 colon 96.2% | SNB-75 CNS 84.4% | SNB-19 CNS 105% | U251 CNS 110% | PC-3 prostate 97.4% | SK-MEL-5 melanoma 104% | UACC-62 melanoma; 10 µM unless noted 99.4% | LOX IMVI melanoma 91.7% | SK-MEL-28 melanoma 107%

CC(C)OC(C(=O)O)c1ccccc1 (stereo not drawn)
inactive: DU-145 prostate 113% | K-562 leukemia 124% | MALME-3M melanoma 133% | MDA-MB-231 breast 99.3% | RXF 393 renal 117% | SF-268 CNS 104% | SF-295 CNS 138% | SF-539 CNS 102% | UACC-257 melanoma 116% | HCT-15 colon 97.8% | HT29 colon 109% | SNB-75 CNS 78.2% | SNB-19 CNS 99.5% | U251 CNS 111% | PC-3 prostate 82.9% | SK-MEL-5 melanoma 105% | UACC-62 melanoma; 10 µM unless noted 97.1% | LOX IMVI melanoma 88.5% | SK-MEL-28 melanoma 102%

COS(=O)(=O)c1ccc(Br)cc1
inactive: DU-145 prostate 102% | K-562 leukemia 136% | MALME-3M melanoma 119% | MDA-MB-231 breast 92.5% | RXF 393 renal 105% | SF-268 CNS 84.9% | SF-295 CNS 107% | SF-539 CNS 102% | UACC-257 melanoma 93% | HCT-15 colon 104% | HT29 colon 107% | SNB-75 CNS 89.4% | SNB-19 CNS 98.3% | U251 CNS 89% | PC-3 prostate 93.2% | SK-MEL-5 melanoma 104% | UACC-62 melanoma; 10 µM unless noted 85.5% | LOX IMVI melanoma 97.2% | SK-MEL-28 melanoma 98.4%

Cc1cc(N)c(S(=O)(=O)O)c(N)c1
inactive: DU-145 prostate 96.6% | K-562 leukemia 125% | MALME-3M melanoma 118% | MDA-MB-231 breast 103% | RXF 393 renal 112% | SF-268 CNS 109% | SF-295 CNS 96% | SF-539 CNS 96.8% | UACC-257 melanoma 104% | HCT-15 colon 105% | HT29 colon 111% | SNB-75 CNS 98.8% | SNB-19 CNS 90.7% | U251 CNS 98.7% | PC-3 prostate 85.4% | SK-MEL-5 melanoma 104% | UACC-62 melanoma; 10 µM unless noted 92.4% | LOX IMVI melanoma 94% | SK-MEL-28 melanoma 104%

Oc1ccccc1O
inactive: DU-145 prostate 106% | K-562 leukemia 112% | MALME-3M melanoma 138% | MDA-MB-231 breast 63.9% | RXF 393 renal 94.4% | SF-268 CNS 87.2% | SF-295 CNS 136% | SF-539 CNS 84.1% | UACC-257 melanoma 87.7% | HCT-15 colon 95.6% | HT29 colon 92.1% | SNB-75 CNS 89.4% | SNB-19 CNS 80.2% | U251 CNS 82.7% | PC-3 prostate 87.4% | SK-MEL-5 melanoma 89.3% | UACC-62 melanoma; 10 µM unless noted 86.8% | LOX IMVI melanoma 85.3% | SK-MEL-28 melanoma 101%

CCCC1(c2ccccc2)NC(=O)NC1=O (stereo not drawn)
inactive: DU-145 prostate 108% | K-562 leukemia 135% | MALME-3M melanoma 121% | MDA-MB-231 breast 95.2% | RXF 393 renal 109% | SF-268 CNS 98.3% | SF-295 CNS 122% | SF-539 CNS 100% | UACC-257 melanoma 108% | HCT-15 colon 108% | HT29 colon 111% | SNB-75 CNS 86.5% | SNB-19 CNS 105% | U251 CNS 113% | PC-3 prostate 99% | SK-MEL-5 melanoma 99.3% | UACC-62 melanoma; 10 µM unless noted 97.4% | LOX IMVI melanoma 105% | SK-MEL-28 melanoma 104%

COc1cc(-c2ccc(NC(=O)NC3CC3)c(OC)c2)ccc1NC(=O)NC1CC1
inactive: DU-145 prostate 84.9% | K-562 leukemia 31.2% | MALME-3M melanoma 102% | MDA-MB-231 breast 71.1% | RXF 393 renal 73% | SF-268 CNS 62.8% | SF-295 CNS 75.9% | SF-539 CNS 67.2% | UACC-257 melanoma 26.5% | HCT-15 colon 31.2% | HT29 colon 48.6% | SNB-75 CNS 89.4% | SNB-19 CNS 84.7% | U251 CNS 37.4% | PC-3 prostate 41.6% | SK-MEL-5 melanoma 47.6% | UACC-62 melanoma; 10 µM unless noted 70.7% | LOX IMVI melanoma 36.8% | SK-MEL-28 melanoma 86.7%
